Experiment [1] addresses Transcription factor E2F1 (Homo sapiens) (UniProt Q01094). As to the kind of experiment: ATG_E2F_CIS: Attagene CIS-FACTORIAL HepG2 Assay for human E2F Transcription Factor 1 (AID 2282935). The conditions noted are these: HepG2 Attagene cis-reporter, E2F reporter RNA transcripts; actives raise or lower the signal. The essentials:
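First, HepG2 cells were transfected with reporter transcription units. Next, they were dosed for 24 h. Then RNA was isolated, converted to cDNA, PCR-amplified, FAM-labeled, HpaI-digested and analyzed by capillary electrophoresis.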

Experiment [2] in a line: ATG_E_Box_CIS: Attagene CIS-FACTORIAL HepG2 Assay for human Enhancer Box (E-box) (AID 2282936). The conditions noted are these: HepG2 E-box cis-reporter transcription, actives raise or lower the signal. The essentials:
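Endogenous transcription factor activity was sensed in human HepG2 liver cells through transfected cis-promoter reporter units. After 24 h of dosing, total RNA was reverse-transcribed and reporter cDNA resolved by capillary electrophoresis.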

Experiment [3] in a line: ATG_M_61_CIS: Attagene CIS-FACTORIAL HepG2 Assay for M61 Transcription Factor (Internal Marker) (AID 2282937). The conditions noted are these: HepG2 Attagene CIS-FACTORIAL M61 internal marker reporter; actives raise or lower the signal. The method in brief: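 Readout is reporter mRNA by RT-PCR, fluorescent primer extension and capillary electrophoresis, with gain or loss fitted relative to DMSO. Transfected HepG2 cells carrying endogenous-TF-driven cis reporters were exposed to chemicals for 24 hours.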

A short description of experiment [4]: ATG_EGR_CIS: Attagene CIS-FACTORIAL HepG2 Assay for human Early Growth Response 1 (EGR1) (AID 2282938). The conditions noted are these: HepG2 Attagene CIS-FACTORIAL EGR reporter mRNA; actives raise or lower the signal. The essentials:
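After 24 h compound exposure, RNA from reporter-transfected HepG2 cells was reverse-transcribed, PCR-amplified, fluorescently labelled and resolved by capillary electrophoresis. EGR1 reporter transcript changes, up or down, were fitted against DMSO, reflecting endogenous transcription-factor activity.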

A short description of experiment [5]: ATG_M_19_CIS: Attagene CIS-FACTORIAL HepG2 Assay for M19 Transcription Factor (Internal Marker) (AID 2282939). The conditions noted are these: HepG2 Attagene CIS-FACTORIAL M19 internal marker reporter; actives raise or lower the signal. The method in brief: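 Readout: fluorescent reporter-transcript fragments by capillary electrophoresis after RT-PCR. Human HepG2 liver cells carried transfected MRTU constructs reporting endogenous transcription-factor activity; exposure 24 h. Gain or loss of signal fitted relative to DMSO.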

Experiment [6] in a line: ATG_ERE_CIS: Attagene CIS-FACTORIAL HepG2 Assay for Estrogen Response Element (ERE) (AID 2282940). As to conditions: HepG2 ERE cis-reporter, Attagene RNA transcript; actives raise or lower the signal. The method in brief:
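Readout: reporter mRNA induction by RT-PCR, FAM-labelled primer extension, HpaI digestion and capillary electrophoresis, 24 h after dosing transfected HepG2 cells. Endogenous transcription factors act on cis-element-regulated reporters. Gain or loss fitted against DMSO.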

Experiment [7] in a line: ATG_Ets_CIS: Attagene CIS-FACTORIAL HepG2 Assay for human Erythroblast Transformation Specific (ETS) (AID 2282941). As to conditions: HepG2 ETS cis-reporter transcription, actives raise or lower the signal. The method in brief: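 Multiplexed reporter transcript profiling: HepG2, 24 h treatment, total RNA to cDNA, PCR, 6-FAM labelling, HpaI cut, capillary electrophoresis. Gain- or loss-of-signal fitted against DMSO.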

Experiment [8] deals with Hepatocyte nuclear factor 3-beta (Homo sapiens) (UniProt Q9Y261). The experiment can be described thus: ATG_FoxA2_CIS: Attagene CIS-FACTORIAL HepG2 Assay for human Forkhead box A2 (FOXA2) (AID 2282942). The conditions noted are these: HepG2 cis-reporter transcription factor activity, 24 h; actives raise or lower the signal. The essentials:
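Endogenous transcription factor activity is captured via cis-element-driven reporter transcripts in transfected HepG2. Total RNA taken at 24 h post-dosing; labelled RT-PCR products resolved by capillary electrophoresis. Gain or loss fitted versus DMSO.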

Experiment [9] is described as follows: ATG_FoxO_CIS: Attagene CIS-FACTORIAL HepG2 Assay for human Forkhead box O (FoxO) (AID 2282943). As to conditions: HepG2 Attagene cis-reporter, FoxO element, mRNA; actives raise or lower the signal. The essentials: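 HepG2 cells transiently transfected with cis-promoter-driven multiple reporter transcription units; 24 h after chemical dosing, reporter mRNA quantified by RT-PCR, fluorescent primer extension, HpaI digestion and capillary electrophoresis. Bidirectional fitting versus DMSO baseline.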

Experiment [10] is described as follows: ATG_GATA_CIS: Attagene CIS-FACTORIAL HepG2 Assay for human GATA Binding Protein (AID 2282944). As to conditions: HepG2 GATA cis-element reporter, Attagene multiplex mRNA; actives raise or lower the signal. The essentials:
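Read-out: fluorescent reporter mRNA fragments resolved by capillary electrophoresis after RT-PCR. Human liver HepG2 cells carried transiently transfected cis-regulated reporter constructs; chemicals incubated 24 h; gain or loss of signal fitted relative to DMSO.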

Experiment [11] is described as follows: ATG_GLI_CIS: Attagene CIS-FACTORIAL HepG2 Assay for human Zinc Finger Protein GLI1 (AID 2282945). The conditions noted are these: HepG2, Attagene cis-factorial reporter mRNA, GLI element; actives raise or lower the signal. The essentials: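 HepG2 cells transiently transfected with cis-promoter multiplexed reporter units report endogenous transcription factor activity. After 24 h chemical exposure, reporter mRNA was quantified by RT-PCR, 6-FAM labelling, HpaI digestion and capillary electrophoresis, with bidirectional fitting against DMSO.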

In experiment [12] the target is Bile acid receptor (Homo sapiens) (UniProt Q96RI1). The experiment can be described thus: ATG_IR1_CIS: Attagene CIS-FACTORIAL HepG2 Assay for human Nuclear Receptor Subfamily 1 Group H Member 4 (NR1H4), IR1 submotif (AID 2282946). As to conditions: IR1 reporter transcription, actives raise or lower the signal. The essentials:
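Readout: reporter transcript levels by RT-PCR with fluorescent capillary electrophoresis, from HepG2 cells transiently transfected with multiplexed cis-regulated reporters and dosed 24 h. Gain- or loss-of-signal fitted versus DMSO negative control.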

The nature of experiment [13]: ATG_GRE_CIS: Attagene CIS-FACTORIAL HepG2 Assay for human Glucocorticoid Response Elements (GRE) (AID 2282947). The conditions noted are these: HepG2 GRE cis-reporter, Attagene multiplex mRNA; actives raise or lower the signal. The method in brief:
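Cells (HepG2) bearing transfected cis-promoter reporter transcription units were treated with chemical for 24 hours. Reporter mRNA was measured via RT-PCR with capillary electrophoresis, and activity was fitted in both directions relative to DMSO.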

Experiment [14] is described as follows: ATG_ISRE_CIS: Attagene CIS-FACTORIAL HepG2 Assay for human Interferon Regulatory Factor 1 (IRF1) binding to an Interferon-Stimulated Response Element (ISRE) (AID 2282948). The conditions noted are these: HepG2 ISRE cis-reporter (Attagene), mRNA transcription readout; actives raise or lower the signal. The method in brief: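 Signal reflects induction or loss of ISRE-linked reporter mRNA in transiently transfected HepG2 cells after a 24 h treatment, detected by fluorescent RT-PCR fragments on capillary electrophoresis and normalised to DMSO.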

The nature of experiment [15]: ATG_M_32_CIS: Attagene CIS-FACTORIAL HepG2 Assay for M32 Transcription Factor (Internal Marker) (AID 2282949).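 Further: background control marker of the multiplexed CIS panel rather than a real target.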 As to conditions: HepG2 Attagene cis-factorial M32 reporter, mRNA; actives raise or lower the signal. The method in brief: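 HepG2 transfectants (cis-regulated reporter transcription units) dosed 24 h. Reporter mRNA by RT-PCR plus CE, analysed as gain or loss relative to DMSO.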

Experiment [16] can be described thus: ATG_M_06_CIS: Attagene CIS-FACTORIAL HepG2 Assay for M06 Transcription Factor (Internal Marker) (AID 2282950). As to conditions: HepG2 Attagene CIS-FACTORIAL M06 internal marker reporter; actives raise or lower the signal. The method in brief: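 Terse: HepG2, transient MRTU transfection (FuGene 6), 24 h dosing; total RNA, oligo(dT) RT, PCR, FAM label, HpaI cut, capillary electrophoresis; bidirectional fit vs DMSO baseline; background-control endpoint.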

For experiment [17], the target named is Hypoxia-inducible factor 1-alpha (Homo sapiens) (UniProt Q16665). As to the kind of experiment: ATG_HIF1a_CIS: Attagene CIS-FACTORIAL HepG2 Assay for human Hypoxia Inducible Factor 1 (HIF1A) (AID 2282951). As to conditions: HepG2 Attagene cis-factorial HIF1a reporter transcription; actives raise or lower the signal. The method in brief: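 Activity is fitted in both directions relative to DMSO. Reporter transcripts are read by RT-PCR, fluorescent primer extension and capillary electrophoresis after 24 h chemical treatment. The cells are HepG2 carrying transiently transfected cis-element-driven reporter units responding to endogenous factors.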
Hypoxia-inducible factor 1-alpha (Homo sapiens), sequence (Q16665 whole entry, looked up): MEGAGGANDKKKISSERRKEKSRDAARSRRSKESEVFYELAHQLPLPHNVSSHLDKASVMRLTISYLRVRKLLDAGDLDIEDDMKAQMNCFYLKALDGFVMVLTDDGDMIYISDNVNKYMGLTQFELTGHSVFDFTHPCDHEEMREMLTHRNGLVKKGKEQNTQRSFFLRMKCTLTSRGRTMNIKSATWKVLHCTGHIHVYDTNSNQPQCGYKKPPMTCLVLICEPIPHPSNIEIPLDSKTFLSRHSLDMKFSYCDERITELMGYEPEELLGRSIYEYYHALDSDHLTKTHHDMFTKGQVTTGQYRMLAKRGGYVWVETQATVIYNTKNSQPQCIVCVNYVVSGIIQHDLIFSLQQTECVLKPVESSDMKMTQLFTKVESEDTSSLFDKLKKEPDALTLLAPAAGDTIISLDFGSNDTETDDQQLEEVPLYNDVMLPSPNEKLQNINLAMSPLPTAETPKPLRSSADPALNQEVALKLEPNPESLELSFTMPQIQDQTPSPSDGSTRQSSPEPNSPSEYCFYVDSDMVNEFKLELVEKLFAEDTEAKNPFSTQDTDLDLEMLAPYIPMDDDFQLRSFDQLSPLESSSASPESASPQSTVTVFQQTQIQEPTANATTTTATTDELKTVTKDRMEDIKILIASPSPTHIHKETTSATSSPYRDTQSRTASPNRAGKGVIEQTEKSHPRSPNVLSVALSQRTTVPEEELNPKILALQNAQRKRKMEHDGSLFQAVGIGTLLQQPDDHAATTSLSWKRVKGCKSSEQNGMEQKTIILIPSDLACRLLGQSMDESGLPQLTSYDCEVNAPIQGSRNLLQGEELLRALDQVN

Experiment [18] has as its target Hepatocyte nuclear factor 6 (Homo sapiens) (UniProt Q9UBC0). The experiment can be described thus: ATG_HNF6_CIS: Attagene CIS-FACTORIAL HepG2 Assay for human Hepatocyte Nuclear Factor 6 (HNF6) (AID 2282952). The conditions noted are these: HepG2 Attagene cis-factorial HNF6 reporter transcription; actives raise or lower the signal. The method in brief:
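Activity values derive from bidirectional fitting against DMSO of reporter mRNA levels, measured by capillary electrophoresis of labelled RT-PCR products from HepG2 cells exposed 24 h.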

Experiment [19] addresses Heat shock factor protein 1 (Homo sapiens) (UniProt Q00613). The experiment can be described thus: ATG_HSE_CIS: Attagene CIS-FACTORIAL HepG2 Assay for human Heat Shock Transcription Factor 1 (HSE) (AID 2282953). As to conditions: HepG2 HSE cis-reporter, Attagene RNA transcription; actives raise or lower the signal. The essentials: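 Read-out: fluorescence of reporter-specific RT-PCR fragments separated by capillary electrophoresis. HepG2 carrying transfected cis-element reporter units; 24 h dosing; activity fitted in both directions relative to DMSO baseline.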

Experiment [20] in a line: ATG_MRE_CIS: Attagene CIS-FACTORIAL HepG2 Assay for human Metal Responsive Element (MRE) (AID 2282954). As to conditions: HepG2 MRE cis-reporter transcription, Attagene multiplex; actives raise or lower the signal. The essentials: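 Cells were transfected with cis-promoter reporter transcription units, then dosed for 24 h. RNA was reverse-transcribed, amplified, fluorescently labelled and resolved by capillary electrophoresis, and activity was fitted in both directions relative to DMSO.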

Results on three molecules are retold here after PubChem BioAssay (EPA / NIEHS).

The source made the active and inactive calls. How the source made its calls: active means hit-call score of the fitted dose curve at least 0.9, where 1 is the maximum; inactive means score below 0.9.

Hepatocyte nuclear factor 6 (Homo sapiens), sequence (Q9UBC0 whole entry, looked up): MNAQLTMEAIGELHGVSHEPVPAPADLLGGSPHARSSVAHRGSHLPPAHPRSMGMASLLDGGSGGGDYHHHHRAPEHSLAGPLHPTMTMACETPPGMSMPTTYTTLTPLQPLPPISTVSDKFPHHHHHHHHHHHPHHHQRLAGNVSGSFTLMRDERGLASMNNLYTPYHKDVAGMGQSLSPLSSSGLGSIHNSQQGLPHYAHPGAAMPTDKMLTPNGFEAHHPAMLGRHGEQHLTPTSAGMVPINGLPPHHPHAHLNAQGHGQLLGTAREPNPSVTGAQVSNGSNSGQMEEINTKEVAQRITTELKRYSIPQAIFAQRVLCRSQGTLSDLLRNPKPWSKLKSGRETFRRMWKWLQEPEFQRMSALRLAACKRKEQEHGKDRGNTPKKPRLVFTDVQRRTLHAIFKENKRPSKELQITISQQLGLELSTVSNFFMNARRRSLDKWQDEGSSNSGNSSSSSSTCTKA
Transcription factor E2F1 (Homo sapiens), sequence (Q01094 whole entry, looked up): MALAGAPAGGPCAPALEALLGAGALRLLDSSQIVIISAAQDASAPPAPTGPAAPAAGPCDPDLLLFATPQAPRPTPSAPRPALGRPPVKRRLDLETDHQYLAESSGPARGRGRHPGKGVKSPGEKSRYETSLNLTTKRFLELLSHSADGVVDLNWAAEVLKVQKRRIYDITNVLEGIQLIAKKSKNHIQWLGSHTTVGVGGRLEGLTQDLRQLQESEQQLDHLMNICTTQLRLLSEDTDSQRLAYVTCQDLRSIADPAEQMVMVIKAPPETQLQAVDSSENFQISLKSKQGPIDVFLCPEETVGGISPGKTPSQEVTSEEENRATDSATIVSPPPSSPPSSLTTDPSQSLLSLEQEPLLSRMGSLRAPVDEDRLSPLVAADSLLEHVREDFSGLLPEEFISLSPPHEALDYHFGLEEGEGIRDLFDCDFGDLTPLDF
Hepatocyte nuclear factor 3-beta (Homo sapiens), sequence (Q9Y261 whole entry, looked up): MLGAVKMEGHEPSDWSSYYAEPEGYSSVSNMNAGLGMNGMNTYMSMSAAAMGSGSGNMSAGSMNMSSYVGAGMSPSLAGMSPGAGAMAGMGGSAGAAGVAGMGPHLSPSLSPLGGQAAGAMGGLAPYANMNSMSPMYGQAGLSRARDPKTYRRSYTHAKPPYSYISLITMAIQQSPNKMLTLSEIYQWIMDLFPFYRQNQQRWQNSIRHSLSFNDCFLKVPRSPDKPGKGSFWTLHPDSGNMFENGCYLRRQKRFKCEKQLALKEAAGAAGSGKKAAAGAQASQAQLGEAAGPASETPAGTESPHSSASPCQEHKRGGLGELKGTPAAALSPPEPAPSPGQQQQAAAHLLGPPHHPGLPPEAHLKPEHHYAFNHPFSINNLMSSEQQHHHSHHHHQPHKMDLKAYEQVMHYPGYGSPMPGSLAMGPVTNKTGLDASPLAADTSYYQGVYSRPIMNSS
Bile acid receptor (Homo sapiens), sequence (Q96RI1 whole entry, looked up): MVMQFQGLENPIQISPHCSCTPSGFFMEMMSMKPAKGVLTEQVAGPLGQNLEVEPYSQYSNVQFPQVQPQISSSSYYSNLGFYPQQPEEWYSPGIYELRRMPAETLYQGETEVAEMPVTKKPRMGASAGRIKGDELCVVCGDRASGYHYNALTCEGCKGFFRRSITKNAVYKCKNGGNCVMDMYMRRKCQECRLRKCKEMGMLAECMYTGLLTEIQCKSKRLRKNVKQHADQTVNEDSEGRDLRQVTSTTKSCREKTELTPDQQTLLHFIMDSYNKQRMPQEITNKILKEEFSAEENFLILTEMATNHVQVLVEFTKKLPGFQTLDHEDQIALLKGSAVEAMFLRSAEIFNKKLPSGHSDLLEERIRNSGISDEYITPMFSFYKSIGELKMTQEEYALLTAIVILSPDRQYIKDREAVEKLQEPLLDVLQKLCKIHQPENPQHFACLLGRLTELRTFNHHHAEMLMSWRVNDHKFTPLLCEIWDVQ
Heat shock factor protein 1 (Homo sapiens), sequence (Q00613 whole entry, looked up, the tested form may be a part): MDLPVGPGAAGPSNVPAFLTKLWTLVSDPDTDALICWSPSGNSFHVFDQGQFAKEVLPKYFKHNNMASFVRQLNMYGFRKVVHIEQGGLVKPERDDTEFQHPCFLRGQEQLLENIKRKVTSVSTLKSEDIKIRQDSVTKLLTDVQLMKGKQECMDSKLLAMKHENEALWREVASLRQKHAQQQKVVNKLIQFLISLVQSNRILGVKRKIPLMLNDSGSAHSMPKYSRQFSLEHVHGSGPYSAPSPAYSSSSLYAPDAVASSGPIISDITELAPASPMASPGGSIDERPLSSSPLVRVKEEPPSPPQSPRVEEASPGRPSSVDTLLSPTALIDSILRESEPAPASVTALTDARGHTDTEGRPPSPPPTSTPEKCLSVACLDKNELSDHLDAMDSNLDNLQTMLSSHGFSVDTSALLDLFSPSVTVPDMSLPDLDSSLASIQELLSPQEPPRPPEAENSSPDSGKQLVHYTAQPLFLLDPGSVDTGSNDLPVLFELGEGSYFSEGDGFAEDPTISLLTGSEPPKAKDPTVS

On to `OCC(F)(F)OC(F)(F)C(F)(F)OC(F)(F)C(F)(F)OC(F)(F)CO`, for which the call in experiment [1], in experiment [2], in [3], in [4], in experiment [5] and in experiment [7] was inactive. Besides, the molecule was classed as inactive in [8], in experiment [9], in [10], in experiment [11], in experiment [12] and in experiment [13]. Further, the molecule was called inactive in experiment [14], in experiment [15], in [16], in experiment [17], in experiment [18] and in experiment [19]. The call in experiment [20] was inactive. The AC50 – broadly, the concentration giving half of the maximal activity seen – in experiment [6] is 0.506 µM (active).
Consider `N#Cc1ccc(O)cc1`, for which the outcome in [1], in experiment [2], in experiment [3], in experiment [4], in experiment [5] and in [6] was inactive. For the same molecule, the outcome in experiment [7], in experiment [8], in experiment [9], in [10], in experiment [11] and in [12] was inactive. Further, the molecule was classed as inactive in [13], in experiment [14], in experiment [15], in experiment [16], in [17] and in experiment [18]. In experiment [20], the result was inactive.
For the molecule `ClC1=C(Cl)C2(Cl)C3C(Cl)C(Cl)CC3C1(Cl)C2(Cl)Cl` (centres undefined), the call in experiment [1], in experiment [3], in [5], in experiment [7], in experiment [8] and in [9] was inactive. In addition, the call in experiment [10], in experiment [11], in experiment [13], in [14], in experiment [15] and in experiment [16] was inactive. Further, the molecule was classed as inactive in experiment [17] and in experiment [18]. In addition, the half-maximal activity concentration (AC50) in experiment [2] is 52.3 µM (active); in experiment [4], 25.2 µM (active); in experiment [6], 11.2 µM (active); in experiment [12], 17.1 µM (active); in experiment [19] it was 50 µM (active); in experiment [20], 41.2 µM (active).
